This note sets out measurements from ChEMBL document CHEMBL2218924, “A broad activity screen in support of a chemogenomic map for kinase signalling research and drug discovery” (Biochem J, 2013).

Assay [1] addresses Insulin-like growth factor 1 receptor (Homo sapiens) (UniProt P08069). Conditions: at 10 µM; call rule not given here.
Assay [2] addresses T1, Protein kinase C zeta type (Homo sapiens) (UniProt Q05513).
T1 sequence (whole entry): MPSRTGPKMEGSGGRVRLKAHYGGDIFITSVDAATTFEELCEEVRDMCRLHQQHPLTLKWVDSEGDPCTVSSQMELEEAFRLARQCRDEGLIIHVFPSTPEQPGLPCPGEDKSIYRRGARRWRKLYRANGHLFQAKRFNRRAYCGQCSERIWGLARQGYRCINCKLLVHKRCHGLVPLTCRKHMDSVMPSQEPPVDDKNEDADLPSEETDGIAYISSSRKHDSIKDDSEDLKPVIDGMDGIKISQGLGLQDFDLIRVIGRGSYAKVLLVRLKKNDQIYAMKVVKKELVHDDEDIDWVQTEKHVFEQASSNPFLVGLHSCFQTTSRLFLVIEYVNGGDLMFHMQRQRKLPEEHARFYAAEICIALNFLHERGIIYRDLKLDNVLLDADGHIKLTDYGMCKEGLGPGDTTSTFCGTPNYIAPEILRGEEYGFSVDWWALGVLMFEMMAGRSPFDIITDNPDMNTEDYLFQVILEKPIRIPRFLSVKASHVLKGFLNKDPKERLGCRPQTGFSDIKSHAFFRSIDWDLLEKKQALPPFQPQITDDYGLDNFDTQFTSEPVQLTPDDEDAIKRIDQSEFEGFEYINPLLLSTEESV
The settings on record: at 10 µM.

Assay [3] addresses Protein kinase C eta type (Homo sapiens) (UniProt P24723). Conditions: at 1 µM.
For assay [4] the target is unchanged. Conditions: at 10 µM.
For assay [5], the target named is Protein kinase C theta type (Homo sapiens) (UniProt Q04759). Conditions: at 1 µM.
Protein kinase C theta type (Homo sapiens), sequence (Q04759 whole entry, looked up): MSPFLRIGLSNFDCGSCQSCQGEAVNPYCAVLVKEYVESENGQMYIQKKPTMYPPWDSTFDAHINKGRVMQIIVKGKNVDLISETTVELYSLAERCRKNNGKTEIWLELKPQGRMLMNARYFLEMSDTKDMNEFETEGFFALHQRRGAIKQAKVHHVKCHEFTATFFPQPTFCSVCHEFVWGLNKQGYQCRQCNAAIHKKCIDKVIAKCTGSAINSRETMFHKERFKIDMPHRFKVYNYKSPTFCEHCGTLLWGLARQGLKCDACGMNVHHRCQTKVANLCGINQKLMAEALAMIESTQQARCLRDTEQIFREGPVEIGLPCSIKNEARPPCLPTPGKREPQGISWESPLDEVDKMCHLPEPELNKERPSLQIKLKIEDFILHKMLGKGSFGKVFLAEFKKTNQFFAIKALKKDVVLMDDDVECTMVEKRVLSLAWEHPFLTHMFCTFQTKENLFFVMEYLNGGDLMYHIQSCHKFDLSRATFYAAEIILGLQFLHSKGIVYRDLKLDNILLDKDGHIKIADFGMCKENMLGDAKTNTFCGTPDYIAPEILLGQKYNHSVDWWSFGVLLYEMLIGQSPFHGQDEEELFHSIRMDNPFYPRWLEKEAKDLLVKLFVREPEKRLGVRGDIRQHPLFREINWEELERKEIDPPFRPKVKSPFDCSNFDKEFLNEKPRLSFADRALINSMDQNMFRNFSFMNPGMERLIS
Assay [6] has the same target. Conditions: at 10 µM.
For assay [7], the target named is T2, Protein kinase C iota type (Homo sapiens) (UniProt P41743).
T2 sequence (whole entry): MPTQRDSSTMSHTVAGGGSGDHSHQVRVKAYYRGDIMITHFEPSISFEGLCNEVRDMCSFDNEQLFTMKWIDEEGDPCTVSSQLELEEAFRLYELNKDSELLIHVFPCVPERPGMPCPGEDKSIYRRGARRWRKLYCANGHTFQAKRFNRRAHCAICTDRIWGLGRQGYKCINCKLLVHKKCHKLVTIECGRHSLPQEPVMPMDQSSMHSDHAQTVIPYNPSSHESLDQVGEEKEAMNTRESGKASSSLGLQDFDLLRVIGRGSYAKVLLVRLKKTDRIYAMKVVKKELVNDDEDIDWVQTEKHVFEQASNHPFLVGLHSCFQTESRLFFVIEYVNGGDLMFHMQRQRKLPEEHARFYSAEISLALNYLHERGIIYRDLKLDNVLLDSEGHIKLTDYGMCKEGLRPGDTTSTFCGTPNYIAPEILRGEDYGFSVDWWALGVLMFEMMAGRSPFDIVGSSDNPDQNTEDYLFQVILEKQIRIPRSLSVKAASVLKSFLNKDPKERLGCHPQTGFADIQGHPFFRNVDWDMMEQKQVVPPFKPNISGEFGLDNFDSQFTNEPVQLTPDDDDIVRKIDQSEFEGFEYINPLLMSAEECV
Conditions: at 1 µM.

Assay [8] concerns the target T2, Protein kinase C iota type (Homo sapiens). Conditions: at 10 µM.
Assay [9] has as its target Serine/threonine-protein kinase N2 (Homo sapiens) (UniProt Q16513). The settings on record: at 1 µM.
The target is the same in assay [10]. The settings on record: at 10 µM.
In assay [11] the target is T3, Serine/threonine-protein kinase D1 (Homo sapiens) (UniProt Q15139).
T3 sequence (whole entry): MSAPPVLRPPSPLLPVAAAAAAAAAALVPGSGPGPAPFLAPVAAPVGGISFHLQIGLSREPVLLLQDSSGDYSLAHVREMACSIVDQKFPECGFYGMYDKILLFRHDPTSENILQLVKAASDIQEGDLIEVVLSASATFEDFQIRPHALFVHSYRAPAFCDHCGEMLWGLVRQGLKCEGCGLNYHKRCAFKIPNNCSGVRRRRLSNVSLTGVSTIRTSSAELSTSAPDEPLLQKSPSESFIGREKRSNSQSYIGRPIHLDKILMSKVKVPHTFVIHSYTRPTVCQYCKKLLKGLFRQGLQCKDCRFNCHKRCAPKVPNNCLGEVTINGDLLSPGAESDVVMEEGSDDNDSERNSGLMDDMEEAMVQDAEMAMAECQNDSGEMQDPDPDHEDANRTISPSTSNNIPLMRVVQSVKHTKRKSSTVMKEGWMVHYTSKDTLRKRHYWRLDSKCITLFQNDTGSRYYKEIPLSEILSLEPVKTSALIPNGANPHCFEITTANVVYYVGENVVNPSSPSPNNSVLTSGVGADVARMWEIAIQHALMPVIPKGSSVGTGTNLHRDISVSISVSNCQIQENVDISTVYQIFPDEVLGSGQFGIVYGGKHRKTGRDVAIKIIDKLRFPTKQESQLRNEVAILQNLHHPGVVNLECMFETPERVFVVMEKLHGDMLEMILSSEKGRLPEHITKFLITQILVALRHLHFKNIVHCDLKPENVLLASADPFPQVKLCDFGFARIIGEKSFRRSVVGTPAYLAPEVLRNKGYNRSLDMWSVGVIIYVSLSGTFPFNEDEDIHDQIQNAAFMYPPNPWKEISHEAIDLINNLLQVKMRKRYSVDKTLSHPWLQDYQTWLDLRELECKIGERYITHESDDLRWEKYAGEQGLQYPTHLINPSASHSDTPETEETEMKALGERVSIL
Conditions: at 10 µM.

Assay [12] concerns the target T4, cGMP-dependent protein kinase 1 (Homo sapiens) (UniProt Q13976).
T4 sequence (whole entry): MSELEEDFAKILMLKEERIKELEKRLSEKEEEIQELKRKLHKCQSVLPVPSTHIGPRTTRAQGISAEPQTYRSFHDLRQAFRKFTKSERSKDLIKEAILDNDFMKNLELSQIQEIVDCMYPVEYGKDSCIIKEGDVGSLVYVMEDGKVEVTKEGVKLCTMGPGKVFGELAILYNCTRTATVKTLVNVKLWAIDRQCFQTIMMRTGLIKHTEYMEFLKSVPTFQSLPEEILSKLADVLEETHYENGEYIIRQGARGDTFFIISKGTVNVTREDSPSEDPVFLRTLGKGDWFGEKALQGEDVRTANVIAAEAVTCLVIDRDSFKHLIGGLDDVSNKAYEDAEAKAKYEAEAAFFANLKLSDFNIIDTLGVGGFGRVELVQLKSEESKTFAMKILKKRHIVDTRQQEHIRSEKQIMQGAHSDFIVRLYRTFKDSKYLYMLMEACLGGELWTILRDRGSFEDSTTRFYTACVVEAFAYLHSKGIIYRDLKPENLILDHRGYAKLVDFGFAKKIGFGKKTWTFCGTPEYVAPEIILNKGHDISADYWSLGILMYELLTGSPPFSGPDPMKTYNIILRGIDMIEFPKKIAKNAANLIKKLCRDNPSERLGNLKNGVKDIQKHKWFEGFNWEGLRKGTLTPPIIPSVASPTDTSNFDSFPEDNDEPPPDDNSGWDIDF
The settings on record: at 1 µM.

Assay [13] has as its target T4, cGMP-dependent protein kinase 1 (Homo sapiens). Conditions: at 10 µM.
The target is the same in assay [14]. The settings on record: at 1 µM. The source holds these as a separate data set.
The target is the same in assay [15]. The settings on record: at 10 µM. This is another data set of the same source.
Assay [16] concerns the target T3, Serine/threonine-protein kinase D1 (Homo sapiens). Conditions: at 1 µM.
Assay [17] has as its target T5, Serine/threonine-protein kinase D2 (Homo sapiens) (UniProt Q9BZL6).
T5 sequence (whole entry): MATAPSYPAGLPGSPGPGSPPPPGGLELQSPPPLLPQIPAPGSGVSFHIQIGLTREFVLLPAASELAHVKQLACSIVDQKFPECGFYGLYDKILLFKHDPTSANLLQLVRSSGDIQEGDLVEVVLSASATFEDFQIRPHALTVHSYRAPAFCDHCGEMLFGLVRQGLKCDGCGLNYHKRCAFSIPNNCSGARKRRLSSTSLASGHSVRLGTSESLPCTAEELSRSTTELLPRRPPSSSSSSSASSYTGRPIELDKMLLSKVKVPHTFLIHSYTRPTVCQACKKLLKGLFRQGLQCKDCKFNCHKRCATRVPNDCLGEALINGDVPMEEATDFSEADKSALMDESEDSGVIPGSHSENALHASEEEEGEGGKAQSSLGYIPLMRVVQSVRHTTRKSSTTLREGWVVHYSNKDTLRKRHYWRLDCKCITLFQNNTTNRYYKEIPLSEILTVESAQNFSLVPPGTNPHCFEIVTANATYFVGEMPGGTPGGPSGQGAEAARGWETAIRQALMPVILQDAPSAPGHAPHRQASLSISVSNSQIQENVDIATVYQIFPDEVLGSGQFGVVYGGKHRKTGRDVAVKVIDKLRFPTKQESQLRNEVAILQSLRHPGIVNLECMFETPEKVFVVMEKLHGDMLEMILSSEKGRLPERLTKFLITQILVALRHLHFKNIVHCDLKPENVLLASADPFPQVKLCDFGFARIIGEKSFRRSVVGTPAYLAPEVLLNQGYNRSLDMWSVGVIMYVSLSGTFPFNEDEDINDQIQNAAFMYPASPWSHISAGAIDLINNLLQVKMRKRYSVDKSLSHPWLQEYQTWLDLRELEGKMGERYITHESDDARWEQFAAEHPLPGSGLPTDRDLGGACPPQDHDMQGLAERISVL
The settings on record: at 1 µM.

Assay [18] has as its target T5, Serine/threonine-protein kinase D2 (Homo sapiens). The settings on record: at 10 µM.
In assay [19] the target is T6, MAP kinase-activated protein kinase 5 (Homo sapiens) (UniProt Q8IW41).
T6 sequence (whole entry): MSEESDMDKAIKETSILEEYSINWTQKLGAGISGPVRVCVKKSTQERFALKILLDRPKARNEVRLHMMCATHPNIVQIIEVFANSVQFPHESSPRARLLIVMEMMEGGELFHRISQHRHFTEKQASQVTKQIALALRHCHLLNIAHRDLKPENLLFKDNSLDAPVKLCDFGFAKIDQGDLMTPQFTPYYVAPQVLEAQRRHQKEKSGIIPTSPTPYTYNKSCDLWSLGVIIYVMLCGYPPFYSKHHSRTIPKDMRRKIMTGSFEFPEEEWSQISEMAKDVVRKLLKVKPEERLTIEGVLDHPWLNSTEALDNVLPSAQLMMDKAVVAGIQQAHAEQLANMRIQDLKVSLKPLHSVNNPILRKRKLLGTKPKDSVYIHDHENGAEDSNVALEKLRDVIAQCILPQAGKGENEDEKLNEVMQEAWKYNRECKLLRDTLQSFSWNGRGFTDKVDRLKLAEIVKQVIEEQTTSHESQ
The settings on record: at 1 µM.

Assay [20] deals with T6, MAP kinase-activated protein kinase 5 (Homo sapiens). Conditions: at 10 µM.

Insulin-like growth factor 1 receptor (Homo sapiens), sequence (P08069 31-736 limits assumed): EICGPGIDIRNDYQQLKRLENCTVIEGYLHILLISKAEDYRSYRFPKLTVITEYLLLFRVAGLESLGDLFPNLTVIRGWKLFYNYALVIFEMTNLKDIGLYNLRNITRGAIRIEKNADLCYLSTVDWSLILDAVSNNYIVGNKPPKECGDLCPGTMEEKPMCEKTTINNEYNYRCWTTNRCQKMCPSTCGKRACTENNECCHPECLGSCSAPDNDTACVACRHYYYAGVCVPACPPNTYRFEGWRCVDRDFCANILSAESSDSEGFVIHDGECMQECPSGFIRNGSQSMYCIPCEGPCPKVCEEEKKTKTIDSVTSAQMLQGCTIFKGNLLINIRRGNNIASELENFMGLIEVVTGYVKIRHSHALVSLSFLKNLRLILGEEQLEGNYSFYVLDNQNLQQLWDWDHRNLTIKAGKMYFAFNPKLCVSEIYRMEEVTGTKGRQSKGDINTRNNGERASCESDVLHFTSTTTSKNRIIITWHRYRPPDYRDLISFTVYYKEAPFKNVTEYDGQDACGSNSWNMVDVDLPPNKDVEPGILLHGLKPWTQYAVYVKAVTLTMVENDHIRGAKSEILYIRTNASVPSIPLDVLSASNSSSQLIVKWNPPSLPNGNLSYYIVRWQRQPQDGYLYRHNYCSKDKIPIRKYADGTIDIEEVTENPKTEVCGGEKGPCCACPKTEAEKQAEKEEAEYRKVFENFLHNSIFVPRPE
Insulin-like growth factor 1 receptor (Homo sapiens), sequence (P08069 741-1367 limits assumed): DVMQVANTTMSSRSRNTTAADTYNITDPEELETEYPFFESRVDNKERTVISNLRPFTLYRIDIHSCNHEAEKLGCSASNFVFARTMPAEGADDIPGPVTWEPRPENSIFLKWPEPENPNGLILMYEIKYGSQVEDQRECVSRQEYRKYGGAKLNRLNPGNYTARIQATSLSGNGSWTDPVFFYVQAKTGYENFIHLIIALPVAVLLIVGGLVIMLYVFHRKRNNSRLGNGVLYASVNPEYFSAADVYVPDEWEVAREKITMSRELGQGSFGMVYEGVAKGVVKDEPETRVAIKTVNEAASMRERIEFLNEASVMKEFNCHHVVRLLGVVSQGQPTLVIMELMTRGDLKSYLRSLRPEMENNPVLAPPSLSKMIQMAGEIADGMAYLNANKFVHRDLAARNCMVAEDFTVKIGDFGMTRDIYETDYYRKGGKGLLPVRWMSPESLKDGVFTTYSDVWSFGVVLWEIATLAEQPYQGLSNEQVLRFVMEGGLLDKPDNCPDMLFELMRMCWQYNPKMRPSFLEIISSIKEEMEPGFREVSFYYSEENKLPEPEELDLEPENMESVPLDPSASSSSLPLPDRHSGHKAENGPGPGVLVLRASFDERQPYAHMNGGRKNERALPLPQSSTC
Protein kinase C eta type (Homo sapiens), sequence (P24723 whole entry): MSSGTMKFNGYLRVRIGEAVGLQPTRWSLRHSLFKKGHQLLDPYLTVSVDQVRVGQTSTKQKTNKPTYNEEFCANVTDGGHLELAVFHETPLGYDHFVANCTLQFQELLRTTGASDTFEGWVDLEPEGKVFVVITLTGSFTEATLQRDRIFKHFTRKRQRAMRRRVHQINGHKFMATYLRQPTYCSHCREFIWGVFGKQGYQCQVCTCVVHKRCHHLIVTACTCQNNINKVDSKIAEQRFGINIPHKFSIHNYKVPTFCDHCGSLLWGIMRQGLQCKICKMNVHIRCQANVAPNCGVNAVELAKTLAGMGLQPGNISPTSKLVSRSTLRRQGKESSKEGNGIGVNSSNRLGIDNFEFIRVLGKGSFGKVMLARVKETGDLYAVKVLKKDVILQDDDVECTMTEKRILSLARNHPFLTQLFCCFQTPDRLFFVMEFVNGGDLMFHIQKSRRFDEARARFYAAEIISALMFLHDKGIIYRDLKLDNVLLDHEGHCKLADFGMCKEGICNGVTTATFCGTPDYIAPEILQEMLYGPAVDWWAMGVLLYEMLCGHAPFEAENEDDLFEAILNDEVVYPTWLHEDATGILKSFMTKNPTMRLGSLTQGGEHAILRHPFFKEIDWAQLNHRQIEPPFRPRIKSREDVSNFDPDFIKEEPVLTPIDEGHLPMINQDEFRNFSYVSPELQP
Serine/threonine-protein kinase N2 (Homo sapiens), sequence (Q16513 whole entry, looked up): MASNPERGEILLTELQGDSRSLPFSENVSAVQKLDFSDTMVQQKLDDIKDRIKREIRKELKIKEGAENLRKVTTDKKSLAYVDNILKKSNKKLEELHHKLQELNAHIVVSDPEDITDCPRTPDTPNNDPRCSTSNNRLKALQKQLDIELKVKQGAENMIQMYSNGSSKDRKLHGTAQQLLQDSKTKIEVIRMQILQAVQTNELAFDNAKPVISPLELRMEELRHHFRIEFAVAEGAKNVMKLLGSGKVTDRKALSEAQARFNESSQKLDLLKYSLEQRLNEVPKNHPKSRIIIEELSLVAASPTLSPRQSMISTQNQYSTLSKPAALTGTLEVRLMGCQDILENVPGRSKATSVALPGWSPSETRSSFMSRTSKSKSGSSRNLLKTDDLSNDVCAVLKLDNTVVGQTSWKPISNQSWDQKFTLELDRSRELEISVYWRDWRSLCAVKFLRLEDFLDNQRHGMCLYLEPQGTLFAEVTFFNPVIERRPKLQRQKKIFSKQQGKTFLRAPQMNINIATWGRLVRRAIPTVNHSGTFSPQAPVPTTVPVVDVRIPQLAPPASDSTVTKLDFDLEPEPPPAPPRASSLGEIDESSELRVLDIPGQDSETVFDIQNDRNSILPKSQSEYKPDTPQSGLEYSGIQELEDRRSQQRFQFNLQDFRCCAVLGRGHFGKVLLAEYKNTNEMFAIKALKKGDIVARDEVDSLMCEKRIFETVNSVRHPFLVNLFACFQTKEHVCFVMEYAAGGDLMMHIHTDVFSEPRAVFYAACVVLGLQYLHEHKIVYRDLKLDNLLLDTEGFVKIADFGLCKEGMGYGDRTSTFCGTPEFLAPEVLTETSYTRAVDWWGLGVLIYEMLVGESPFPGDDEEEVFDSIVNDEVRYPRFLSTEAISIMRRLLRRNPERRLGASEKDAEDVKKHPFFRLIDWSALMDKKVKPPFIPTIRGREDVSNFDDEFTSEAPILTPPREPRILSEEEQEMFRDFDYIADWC

On to `CCc1nc(-c2ccc(OC)cc2)[nH]c1-c1ccncc1`, for which the residual activity in assay [1] was found to be 128%; in [2], 104%; in assay [3], 105%; in assay [4], 73%; in assay [5], 108%; in assay [6] it was 105%. Further, the residual activity in assay [7] is 107% (inactive); in assay [8], 105%; in [9], 102%; in assay [10], 74%.
Consider `c1cc(-c2cnn3cc(-c4ccc(OCCN5CCCCC5)cc4)cnc23)ccn1`, for which the residual activity is 143% in assay [1]; 106% in assay [3]; 86% in assay [8]; 54% in assay [11]; 73% in assay [12]; 25% in [13]. For the same compound, the residual activity in assay [14] was determined as 66%; in assay [15] it was 12%; in assay [9] it was 47%; in assay [10], 6%.
For the compound `O=[N+]([O-])/C=C/c1ccc2c(c1)OCO2`, the residual activity came out at 121% in assay [1]; 114% in [2]; 100% in assay [3]; 72% in [4]; 95% in assay [5]; 93% in [6]. In addition, the residual activity in assay [7] was 93% (inactive); in [8], 76%; in [16], 91%; in assay [11], 88%; in [17], 105%; in [18] it was 105%. The residual activity amounted to 107% in assay [12]; 106% in assay [13]; 101% in [14]; 90% in assay [15]; 85% in [19]; 70% in [20]. Besides, the values for the residual activity in assay [9] and in assay [10] were 102% and 107%, respectively.
As for `O=C1c2ccccc2-c2nc3nnnn3nc21`, the residual activity in assay [1] was determined as 83%; in assay [2], 108%; in assay [3], 117%; in [4], 83%; in [16], 104%; in [11], 106%.
Take `COc1ccc2c(c1)/C(=C/c1cnc[nH]1)C(=O)N2`: the residual activity was found to be 128% in [1]; 97% in [17]; 39% in [18]; 122% in assay [19]; 63% in assay [20]; 40% in [10].
